The values below come from PubChem BioAssay (NCI).

What all share (test): NCI-60 one-dose screen, 48 h (100 = growth as untreated, 0 = no growth, -100 = all killed)
Common to all, as to settings: 10 µM unless noted

Experiment [1] has as its system T-47D breast.
In experiment [2] the test system is BT-549 breast.
Experiment [3] deals with MDA-MB-435 melanoma.
The test system of experiment [4] is SW-620 colon.
Experiment [5] has as its system MCF7 breast.
For experiment [6], the system named is HCT-116 colon.
Experiment [7] has as its system HCC-2998 colon.
Experiment [8] relates to KM12 colon.

Molecules are shown by their SMILES. This is part of a sample that, as a whole, favours compounds with a hit. Of some 83,000 tested, about 20% had one in any assay.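 Cell lines were cultured in 96-well plates, exposed to a single compound concentration, and assessed for percent growth 48 hours later.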 Unmarked numbers belong to inactive results. The source made the active and inactive calls. The calls were made as follows: active = growth percent below 10; inactive = the rest.

Take `CC1CCN(S(=O)(=O)c2ccc(S(=O)(=O)N3CCCC(c4nc5c(nnn5Cc5cccc(Cl)c5)c(=O)[nH]4)C3)cc2)CC1` (stereo not given): the growth in experiment [1] is 50.3%; in experiment [2] it was 67.9%; in experiment [3] it was -30.9% (active); in experiment [4], 33.4%; in experiment [5], 23.3%; in experiment [6], 15.1%. The growth in experiment [7] is 70.8%; in experiment [8], 39.3%.

For `NC(=O)c1ccc(-c2c3ccccc3cc3c2ccc2ccccc23)cc1`, the growth in experiment [1] is 60.4%; in experiment [2] it was 29.1%; in experiment [3], 0.545% (active); in experiment [4], 17.1%; in experiment [5] it was 17.7%; in experiment [6] it was 33.4%. Besides, the growth in experiment [7] was 60%; in experiment [8], 3.27% (active).

On to `O=C(NCCNc1nccc(Nc2ccc(S(=O)(=O)Nc3ccccn3)cc2)n1)c1cccc([N+](=O)[O-])c1`, for which the growth was 89% in experiment [1]; 96.9% in experiment [2]; 103% in experiment [3]; 102% in experiment [4]; 88.5% in experiment [5]; 90.4% in experiment [6]. The growth in experiment [7] was 109%; in experiment [8], 99%.

On to `Cn1cc(-c2ccc3nc(-c4ccc(CC(=O)ONc5cc(C(C)(C)C)on5)cc4)cnc3c2)cn1`, for which the growth in experiment [1] is 24.2%; in experiment [2], 29.6%; in experiment [3], 34.4%; in experiment [4], 40.6%; in experiment [5] it was 53.1%; in experiment [6], 16.7%. In addition, the values for the growth in experiment [7] and in experiment [8] were 41.8% and 11%, respectively.

Regarding `Nc1nc(-c2ccc(Cl)cc2)nc2c1sc(=S)n2-c1ccccc1`, the growth in experiment [1] was 14.8%; in experiment [2] it was 54.9%; in experiment [3], 57.4%; in experiment [4], 55.3%; in experiment [5] it was 57.6%; in experiment [6] it was 20.1%. For the same compound, the growth in experiment [7] is 72.3%; in experiment [8], 36%.

With `CCC(=O)Oc1ccc(-c2ccccc2)cc1Br`, the growth in experiment [1] is 101%; in experiment [2], 109%; in experiment [3], 109%; in experiment [4], 99.1%; in experiment [5], 93.6%; in experiment [6], 104%. For the same compound, the growth in experiment [7] is 112%; in experiment [8] it was 111%.

For the compound `O=C(/C=C/c1cccs1)Nc1ncc(Cc2ccccc2F)s1`, the growth in experiment [1] was 23.8%; in experiment [2] it was 52.3%; in experiment [3] it was -64.4% (active); in experiment [4] it was 24.5%; in experiment [5], 17.1%; in experiment [6], 28.6%. Also, the growth in experiment [7] is 44.4%; in experiment [8] it was 16.7%.

On to `C#Cc1c2c(c(OC)c3c1OCO3)[C@H]([C@H]1OC(=O)c3c1ccc(OC)c3OC)N(C)CC2`, for which the growth in experiment [1] was 86.7%; in experiment [2] it was 90%; in experiment [3], 7.84% (active); in experiment [4] it was 84.5%; in experiment [5] it was 55.5%; in experiment [6], 89.8%. For the same compound, the growth in experiment [7] is 86.4%; in experiment [8], 59.9%.

Take `COc1ccc(-c2cc(-c3cc(OC)c(OC)c(OC)c3)c(C#N)c(=O)n2CCCCC(=O)NO)cc1`: the growth is 50.7% in experiment [1]; 92.7% in experiment [2]; 37.7% in experiment [3]; 47.9% in experiment [4]; 66.5% in experiment [5]; 25.1% in experiment [6]. The growth in experiment [7] is 87.5%; in experiment [8], 73.1%.

In the case of `Cn1ccnc1C(=O)/C=C/c1ccc(CC(=O)Nc2cc(C(F)(F)F)cc(C(F)(F)F)c2)cc1`, the growth in experiment [1] is 52.1%; in experiment [2], 80.3%; in experiment [3], 68.5%; in experiment [4], 70.5%; in experiment [5], 30.8%; in experiment [6] it was 51.6%. For the same compound, the figures for the growth in experiment [7] and in experiment [8] were 83.6% and 63%, respectively.

On to `N#CSCC1CC(O)(c2ccccc2)CC(c2ccc(F)cc2)O1` (stereo not given), for which the growth in experiment [1] is 12.5%; in experiment [2], -9.66% (active); in experiment [3] it was 0.665% (active); in experiment [4], -58.8% (active); in experiment [5], -17% (active); in experiment [6], -60.4% (active). The growth was 72% in experiment [7] and -49.3% (active) in experiment [8].

For the compound `CC(=O)n1nc(C(=O)OC(C)(C)c2ccccc2)c2ccccc21`, the growth in experiment [1] is 86.3%; in experiment [2], 99.6%; in experiment [3] it was 92.1%; in experiment [4], 103%; in experiment [5], 94%; in experiment [6] it was 94.8%. Moreover, the values for the growth in experiment [7] and in experiment [8] were 98.2% and 94.7%, respectively.

As to `CC1=C([Se]CC(OC(=O)CC[Se]c2ccccc2)C(=O)NC(C)(C)C)C(=O)c2ccccc2C1=O` (stereo not given), the growth in experiment [1] is -54.5% (active); in experiment [2], -89% (active); in experiment [3] it was -61.7% (active); in experiment [4] it was -76.9% (active); in experiment [5], -54.7% (active); in experiment [6], -61.9% (active). Moreover, the figures for the growth in experiment [7] and in experiment [8] were -87.2% (active) and -92.3% (active), respectively.

Consider `Cn1cc(-c2csc(-c3cn(C(=O)OC(C)(C)C)c4ccc(Br)cc34)n2)c2ccnc(Cl)c21`, for which the growth in experiment [1] is 66.8%; in experiment [2], 63.9%; in experiment [3] it was 63.7%; in experiment [4], 75.8%; in experiment [5] it was 82.8%; in experiment [6] it was 64.7%. In addition, the growth in experiment [7] was 95%; in experiment [8], 90.4%.

As to `CNC(=O)c1[nH]cc(-c2ccc(OC)cc2)c1-c1cc(OC)c2c(c1OC)OCO2`, the growth was 92.3% in experiment [1]; 97.4% in experiment [2]; 99.6% in experiment [3]; 103% in experiment [4]; 97.5% in experiment [5]; 95.6% in experiment [6]. Also, the growth in experiment [7] was 101%; in experiment [8] it was 104%.
